Rows were chosen to be rich in hits. Some 19% of all compounds tested hit in one or more screens of this group.
KB-3-1 tox: kills parental KB-3-1 adenocarcinoma cells; KB-3-1 viability, CellTiter-Glo ATP luminescence, 72 h; Potency, µM (top dose mostly 46.1 µM), hits mostly cytotoxic; AID 1347075; 400,000 tested, 1.4% active; note: nearly all actives have a fitted effect of over 60% in size
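Luminescent ATP read-out (CellTiter-Glo) measures survival of drug-naive KB-3-1 cells after 72 h compound exposure at 37 °C. Titration series was screened from lowest to highest concentration, with DMSO vehicle plates as background controls.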
TDP1 cell CPT: growth inhibition of DT40 Tdp1-/-;hTDP1 cells with camptothecin (screen for TDP1 inhibitors). chicken DT40 Tdp1-/-;hTDP1 cells + 20 nM CPT, ATP luminescence, 48 h. Potency, µM (highest dose often 46.2 µM), for the others: top-dose activity change, negative = growth inhibition, usual class: inhibitors. 420,000 tested, 12% active. AID 686979; note: nearly all actives have a fitted effect of over 55% in size
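Cell growth measured by CellTiter-Glo luminescence after a minimum 48 h, 37 C compound exposure with 20 nM CPT in Tdp1-knockout DT40 cells stably expressing hTDP1, seeded 400/well; qHTS titration format.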
HT1080-NT tox: kills 2HG-producing HT-1080-NT fibrosarcoma cells; HT-1080-NT fibrosarcoma viability, CellTiter-Glo ATP luminescence, 48 h; Potency, µM (top dose mostly 46.1 µM), for the others: at the top dose activity, negative = less viability, usual class: cytotoxic; 360,000 tested, 1.6% active;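 note: NT is the 2HG producing partner of a matched IDH1 knockdown line; 0% = DMSO-treated cells and -100% = media-only wells without cells; nearly all actives have a fitted effect of over 55% in size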
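Viability of the 2HG-overproducing fibrosarcoma line after 48 hours of compound exposure at 37 degrees C was determined by luminescence with CellTiter-Glo, and concentration-effect curves were then fitted and categorized.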
KB-V1 MDR tox: kills drug-selected multidrug resistant KB-V1 cells; 400,000 tested, 3.4% active; AID 1347076; Potency, µM (top dose mostly 46.1 µM), most hits filed as cytotoxic; KB-V1 MDR cells viability, CellTiter-Glo, 72 h; note: nearly all actives have a fitted effect of over 60% in size
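Cells of the MDR subline KB-V1 are plated, dosed with compound at multiple concentrations, and incubated 72 h at 37 degrees C; CellTiter-Glo is then added and luminescence read after 10 min.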
TDP1 cell noCPT: qHTS for Inhibitors of human tyrosyl-DNA phosphodiesterase 1 (TDP1): qHTS in cells in absence of CPT | DT40 Tdp1-/- hTDP1 cells, no CPT, ATP luminescence, 48 h | Potency, µM (top dose mostly 46.2 µM), for inactives: at the top dose activity change, negative = growth inhibition, usual class: inhibitors | 420,000 tested, 15% active | AID 686978, 2013; note: nearly all actives have a fitted effect of over 55% in size
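Chicken DT40 Tdp1-/- cells stably complemented with human TDP1 were seeded at 400 cells/well with DMSO in place of 20 nM camptothecin. After compound pinning, cells grew at least 48 hr at 37 °C; viability read by CellTiter-Glo luminescence.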
HT1080 IDH1KD tx: toxicity to HT-1080 IDH1 knockdown cells (counter line). 360,000 tested, 2% active. HT-1080 IDH1 knockdown viability, ATP luminescence, 48 h. Potency, µM (series often up to 46.1 µM), inactives show at the highest dose activity, negative = toxicity, hits mostly cytotoxic. AID 686971;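 note: 0% = DMSO wells and -100% = cell-free medium wells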
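Using the IDH1-knockdown HT-1080 line run in the same batch and compound series as the NT line, viability after 48 h at 37 °C was determined by CellTiter-Glo luminescence and expressed as % activity.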
The depositor's hits bear a star; i = inactive; ? = inconclusive; . = not tested or not shown. Calls come from the whole dose curve; as a rule, active = well fitted curve in the direction sought with a large enough effect; inconclusive = small, poorly fitted or top-dose-only effect, or another doubt; inactive = no such curve, though single readings can be large; an effect the other way counts as inactive or inconclusive. Unless noted, % is set by controls: 0 for no effect and ±100 for the full control effect; potency is the fitted concentration of half-maximal effect.

SMILES | KB-3-1 tox | TDP1 cell CPT | HT1080-NT tox | KB-V1 MDR tox | TDP1 cell noCPT | HT1080 IDH1KD tx
CC(C)C[C@H]1CN=C(N(C)C)N1CC1CCCCCC1 | i | 13µM* | -8.9% | i | 20.6µM* | -0.5%
Cc1ccc(NC(=O)/C=C/c2ccc([N+](=O)[O-])s2)c(C)c1 | ? | 2.59µM* | 2.59µM* | i | 3.66µM* | 2.31µM*
Cc1nn(-c2ccccc2)c(N)c1N=Nc1ccccc1 | ? | ? | ? | ? | 20.6µM* | ?
CCCSc1ccc([C@@H]2[C@@H]3C(=O)N(CC)C(=O)[C@@H]3[C@]3(C(=O)OC)CCCCN23)cc1 | i | 18.4µM* | -0.4% | i | 20.6µM* | -5.5%
COc1cccc(-c2nc3c(c(SCC(=O)N4CCOCC4)n2)Cc2c(CO)cnc(C)c2O3)c1 | i | 20.6µM* | -13.0% | i | 4.11µM* | -20.6%
O=C(/C=C/c1ccccc1)NC(NC(=S)Nc1ccc(Cl)cc1Cl)C(Cl)(Cl)Cl (centres undefined) | i | 20.6µM* | -24.0% | ? | 18.4µM* | ?
COc1ccc(COc2ccccc2C(=O)NCc2ccccc2)cc1F | i | ? | -1.8% | 14.6µM* | ? | -15.6%
Cc1cc(C)n(-c2nc3ccccc3nc2Nc2cccc(C(=O)NCCc3ccccc3)c2)n1 | i | -21.7% | . | ? | ? | .
Cc1ccc(C(c2sc3nc(-c4ccco4)nn3c2O)N2CCOCC2)cc1 (centres undefined) | i | -0.3% | . | i | -2.4% | .
CC(C)(C)c1ccc(-c2noc(CCC(N)=O)n2)cc1 | i | -21.3% | 0.3% | i | ? | 8.6%
O=C1c2ccccc2CCC12OC2c1ccncc1 (centres undefined) | i | -16.3% | 1.6% | i | 2.91µM* | -14.7%
CCOC(=O)/C=c1\s/c(=C\c2c(OC)ccc3ccccc23)c(=O)n1CC(=O)NCC1CCCO1 (centres undefined) | 4.61µM* | ? | 10µM* | 2.31µM* | 20.6µM* | 7.94µM*
C/C(=N\Nc1nc(N)cc(Cl)n1)c1cccc(N)c1 | i | ? | -2.9% | i | ? | 23.1%
Cc1cccc(N2CCN(S(=O)(=O)c3c(C(=O)N4CCC(C)CC4)c(C)n(C)c3C)CC2)c1C | . | -114.3% | . | . | 23.1µM* | .
COc1cccc(/C=N/NC(=O)c2ccc(=O)n(C)c2)c1O | i | 5.8µM* | ? | i | 6.51µM* | ?
COCCCNC(=O)c1c(NC(=O)Cc2coc3cc(C)cc(C)c23)sc2c1CCCC2 | i | ? | . | i | ? | .
CCCn1c(=O)c2ccccc2n2c(SCC(=O)N3CCc4ccccc4C3)nnc12 | i | ? | 0.8% | 2.91µM* | ? | -2.6%
COC(=O)[C@]1(Sc2ccc(C)cc2)CC(=O)N[C@@H]1c1ccccc1 | i | -2.6% | 16.0% | i | ? | 6.8%
COc1ccc(NC(=O)c2cccc(OS(=O)(=O)N(C)C)c2)cc1 | i | 18.4µM* | -12.6% | i | 5.17µM* | -13.2%
CCCCNC(=O)C1CCC(CNS(=O)(=O)c2ccc(C)cc2)CC1 (centres undefined) | i | -1.7% | 5.9% | i | -14.6% | 9.7%
COc1ccc(Cn2ccc3nc(C)c(C(=O)NCc4ccc(OC)cc4OC)cc3c2=O)cc1 | i | -26.8% | . | i | -29.0% | .
O=C(Nc1ccccc1)N1CCn2c1nc1ccccc12 | i | ? | -12.6% | i | ? | -12.7%
Cc1cc(=O)oc2cc(O)c(N=Nc3ccccc3)cc12 | i | ? | 0.4% | i | 12.4% | -1.7%
Oc1ccc(/C=N/NC(=S)Nc2cccnc2)c(O)c1 | i | ? | ? | i | 8.2µM* | ?
O=C1NC[C@@H](CCCCN2C[C@H](Cc3ccccc3)N(CC3CCCCC3)C(=O)C2=O)N(Cc2ccccc2)C1=O | i | 0.2% | 1.2% | ? | -20.6% | -2.0%
SMILES | KB-3-1 tox | TDP1 cell CPT | HT1080-NT tox | KB-V1 MDR tox | TDP1 cell noCPT | HT1080 IDH1KD tx
Cc1cc(C)cc(NC(=O)CN(c2cccc(C)c2C)S(=O)(=O)c2ccccc2)c1 | i | 16.4µM* | . | i | 20.6µM* | .
CCOC(=O)c1sc(N=NC2=C(O)CCCC2=O)c(C(=O)OCC)c1C | i | -19.4% | -16.1% | i | -13.9% | ?
Cc1ccc(-n2ncc(C(=O)NCCCN3CCc4ccccc4C3)c2C2CCN(C(=O)OC(C)(C)C)CC2)c(C)c1 | . | 20.6µM* | . | . | 20.6µM* | .
O=C(Cn1c(=O)nc(-c2ccccc2)c2cc(Cl)ccc21)Nc1ccc(F)c(Cl)c1 | i | ? | . | i | ? | .
COc1ccc(Br)cc1/C=C/c1ccc2cccc(O)c2n1 | ? | ? | -26.0% | ? | 20.6µM* | -18.7%
COc1ccc(-c2ccc3c(c2)S(=O)(=O)c2cccc(C(=O)N4CCN(C5CCCCC5)CC4)c2C3=O)cc1OC | i | 18.4µM* | 0.3% | i | ? | -18.3%
CN1OC[C@@H]2CN[C@H](c3ccc(-c4cc5ccccc5o4)cc3)C[C@@H]21 | i | 16.4µM* | ? | i | 23.1µM* | -25.8%
CCSc1nnc2ccc(-c3ccc(OC)c(OC)c3)nn12 | i | ? | -15.5% | i | 23.1µM* | -17.4%
COc1ccc(-c2csc(NC(=S)NC(=O)c3cccs3)n2)cc1OC | i | 14.6µM* | -23.9% | i | 11.6µM* | -27.7%
C=CCn1c(SCC(=O)Nc2c(C)n(C)n(-c3ccccc3)c2=O)nc2sc(C)c(C)c2c1=O | i | -28.8% | 6.2% | i | ? | -3.9%
COc1ccc(CN(Cc2ccccc2)C(=O)c2cccc(C#N)c2)cc1COc1ccc(NC(C)=O)cc1 | . | 8.91µM* | -0.8% | . | 14.1µM* | -1.1%
CCN1CCN(Cc2nc3c(c(=O)n(C)c(=O)n3C)n2CCc2ccccc2)CC1 | i | -25.1% | 20.4% | i | -8.5% | -1.3%
O=C1CN(C(=O)c2ccc(Br)o2)C(c2ccccc2)c2cc(Cl)ccc2N1 (centres undefined) | ? | 14.6µM* | -5.0% | ? | ? | -16.8%
CCOc1ccc(-c2cc(C(=O)Nc3cccc(C(F)(F)F)c3)[nH]n2)c(C)c1 | i | ? | -0.1% | i | ? | -14.5%
Cc1ccc(S(=O)(=O)CC(=O)N2CCN(c3ccc(F)cc3)CC2)cc1 | i | -7.6% | 1.0% | i | -25.4% | -9.6%
O=C(COc1ccccc1Br)NC1CCCC1 | ? | ? | -13.6% | 16.4µM* | ? | -9.4%
CCCCN(CC)CCNC(=O)c1cc2c(=O)n(C)c3ccccc3c2n1C | ? | 18.4µM* | ? | i | 14.6µM* | ?

High-throughput results from PubChem BioAssay.
